The text below walks through data of the antibiotic and cytotoxicity screens of Wong et al. (2023).

Among all 39,000 compounds or so, about 500 (1.3%) were called active. The full list was thinned out, with actives kept by preference.

The test has as its system S. aureus RN4220. Description: growth inhibition call (relative growth <= 0.2). Particulars: 50 µM.
Turning to `CC(C)NC(=O)Nc1ccc2c(c1)C(=O)N([C@H](C)CO)C[C@H](C)[C@H](CN(C)Cc1ccc(C(=O)O)cc1)O2`, the growth inhibition call is “inactive”.
With `COc1ccc(S(=O)(=O)N(C)C[C@@H]2OCc3cn(nn3)CCCC(=O)N([C@H](C)CO)C[C@H]2C)cc1` the entry was “inactive”; with `CC(C)NC(=O)N[C@@H]1C=C[C@H](CC(=O)O)O[C@H]1CO`, “inactive”.
With `Cn1c(=O)sn(-c2ccccc2)c1=O` the entry was “inactive”; with `Cc1ccc(S(=O)(=O)O)cc1.NC1CCN(c2nc3c(cc2F)c(=O)c(C(=O)O)cn3-c2ccc(F)cc2F)C1.O` (centres undefined), “inactive”.
With `CCCN(C)C[C@H]1OCCCC[C@@H](C)Oc2ccc(NC(=O)Nc3ccc(C(F)(F)F)cc3)cc2C(=O)N([C@H](C)CO)C[C@H]1C` the entry was “inactive”.
Regarding `C[C@@H]1O[C@@H](O[C@H]2[C@@H](Oc3cc(O)c4c(c3)O[C@H](c3ccc(O)cc3)CC4=O)O[C@H](CO)[C@@H](O)[C@@H]2O)[C@H](O)[C@H](O)[C@H]1O`, the growth inhibition call is “inactive”.
For the compound `C[C@H]1CN([C@@H](C)CO)C(=O)CCCn2cc(nn2)CO[C@H]1CN(C)S(=O)(=O)c1ccc(C#N)cc1`, the growth inhibition call was “inactive”.
With `C=CC1=C(C(=O)O)N2C(=O)C(NC(=O)C(=NO)c3csc(N)n3)C2SC1` (centres undefined) the entry was “active”; with `Cn1cnc(S(=O)(=O)N2C[C@H](O)COC[C@H]3O[C@H](CC(=O)NC4CCC4)CC[C@@H]32)c1`, “inactive”; with `COc1ccccc1NC(=O)C1=C(C)N=C(SCC(=O)Nc2ccccc2[N+](=O)[O-])C(C#N)[C@@H]1c1ccccc1F` (some centres undefined), “inactive”.
With `Nc1cc(=O)[nH]c(=O)n1Cc1ccccc1` the entry was “inactive”; with `C[C@@H]1CCCCO[C@@H](CN(C)C(=O)c2ccccc2)[C@H](C)CN([C@@H](C)CO)C(=O)c2cc(NC(=O)Nc3cccc4ccccc34)ccc2O1`, “inactive”; with `CCCN(C)C[C@H]1OCCCC[C@@H](C)Oc2ccc(NC(=O)Nc3ccc(C(F)(F)F)cc3)cc2C(=O)N([C@@H](C)CO)C[C@H]1C`, “inactive”.
As to `C[C@H](CO)N1C[C@H](C)[C@H](CN(C)C(=O)Nc2ccc3c(c2)OCO3)Oc2c(NC(=O)Nc3ccc(C(F)(F)F)cc3)cccc2C1=O`, the growth inhibition call is “active”.
With `C[C@H]1CN([C@@H](C)CO)C(=O)c2cccc(NC(=O)Nc3ccc(C(F)(F)F)cc3)c2O[C@@H]1CN(C)CC1CCCCC1` the entry was “inactive”; with `CC1=C(C(=O)O)N2C(=O)[C@H](NC(=O)[C@@H](N)c3ccccc3)[C@H]2SC1`, “inactive”; with `Cc1onc(-c2ccccc2)c1C(=O)NC1C(=O)N2C1SC(C)(C)C2C(=O)[O-].[Na+]` (centres undefined), “active”.
For `CCOC(=O)c1ccc(N2NC(=O)/C(=C/c3ccc([N+](=O)[O-])o3)C2=O)cc1`, the growth inhibition call was “inactive”.
Consider `CCO[C@@H]1OC(C(=O)N2CCOCC2)=C[C@H](C2CC2)[C@H]1CCCOC(=O)NCCCCCC(=O)NO`, for which the growth inhibition call was “inactive”.
With `C[C@@H]1CCCCO[C@@H](CN(C)C(=O)Nc2cccc3ccccc23)[C@H](C)CN([C@H](C)CO)C(=O)c2cc(NS(=O)(=O)c3ccccc3)ccc2O1` the entry was “inactive”; with `COc1ccc(S(=O)(=O)Nc2ccc3c(c2)C(=O)N([C@H](C)CO)C[C@@H](C)[C@@H](CN(C)Cc2ccccc2)OCCCC[C@@H](C)O3)cc1`, “inactive”; with `C[C@@H]1CCCCO[C@H](CN(C)Cc2ccccc2)[C@@H](C)CN([C@@H](C)CO)C(=O)c2cc(NS(=O)(=O)c3ccc(F)cc3)ccc2O1`, “inactive”.
In the case of `COc1ccc(-c2cc3c(c(CCc4ccccc4)n2)[Si](C(C)C)(C(C)C)O[C@H]3c2ccccc2)cn1`, the growth inhibition call was “inactive”.
As to `COc1c(N2CC3CCCNC3C2)c(F)cc2c(=O)c(C(=O)O)cn(C3CC3)c12.Cl` (centres undefined), the growth inhibition call is “active”.
With `Cc1noc(C)c1NC(=O)N(C)C[C@H]1OCCCC[C@@H](C)Oc2ccc(NC(=O)CCC(F)(F)F)cc2C(=O)N([C@@H](C)CO)C[C@@H]1C` the entry was “inactive”.
With `COc1ccc(C#Cc2ccc3c(c2)[C@]2(C(=O)N3)[C@H](c3ccc(O)cc3)N3[C@H](c4ccccc4)[C@H](c4ccccc4)OC(=O)[C@H]3[C@@H]2C(=O)O)cc1` the entry was “inactive”.
With `C=CC[n+]1ccccc1/C=N/O` the entry was “inactive”; with `CCCCc1cc(CCCC)n2nc(-c3ccccc3)cc2n1`, “inactive”; with `CC(C)c1ccccc1Cc1cc(C(=O)Nc2ccc(S(=O)(=O)c3ccccc3C(C)(C)C)cc2)c(O)c(O)c1O`, “inactive”.
As for `O=C(C[C@@H]1C=C[C@@H](NC(=O)CN2CCOCC2)[C@@H](CO)O1)NCCc1ccncc1`, the growth inhibition call is “inactive”.
With `C[C@H]1CN([C@@H](C)CO)C(=O)CCCn2nncc2CO[C@H]1CN(C)C(=O)Nc1ccc(C(C)(C)C)cc1` the entry was “inactive”; with `C[C@H](O)C#Cc1ccc2c(c1)O[C@H](CN(C)C(=O)c1ccccc1)[C@H](C)CN([C@H](C)CO)S2(=O)=O`, “inactive”; with `O=C(Nc1ccc(Cl)cc1)Nc1ccc(Cl)c(Cl)c1`, “active”.
With `O=C(N[C@H](c1ccc(F)cc1)c1ccc2ccccc2n1)C1CCN(CCOc2ccc(Cl)cc2)CC1` the entry was “active”.
With `O=C(N[C@H]1C=C[C@H](CC(=O)N2CCOCC2)O[C@@H]1CO)c1ccc2c(c1)OCO2` the entry was “inactive”; with `C[C@@H]1CN([C@H](C)CO)C(=O)c2cc(NC(=O)Nc3ccc4c(c3)OCO4)ccc2O[C@@H](C)CCCCO[C@H]1CN(C)Cc1ccc(C(=O)O)cc1`, “inactive”; with `CCCCCCCCCCCCCCCC(=O)OC[C@H](NC(=O)C(Cl)Cl)[C@H](O)c1ccc([N+](=O)[O-])cc1`, “inactive”.
For the compound `O=C(C[C@H]1C[C@@H]2c3cc(NC(=O)NC4CCCC4)ccc3O[C@@H]2[C@H](CO)O1)NCCN1CCCCC1`, the growth inhibition call was “inactive”.
With `C[N+](C)(C)CCCCNC(=O)[C@H]1C[C@H]2C(=O)N[C@@H](CCCC[N+](C)(C)C)C(=O)N2[C@H]1c1ccc(O)cc1` the entry was “inactive”; with `C[C@H]1CN([C@@H](C)CO)S(=O)(=O)c2ccc(C#Cc3cccnc3)cc2O[C@H]1CN(C)C(=O)CN(C)C`, “inactive”.
With `O=C(C[C@@H]1CC[C@@H]2[C@H](COC[C@@H](O)CN2C(=O)Nc2cc(Cl)cc(Cl)c2)O1)N1CCOCC1` the entry was “active”; with `C[C@@H](O)[C@H]1C(=O)N2C(C(=O)O)=C(SCCNC=N)C[C@H]12`, “inactive”.
With `CC(C)C1=CC2=CC[C@H]3[C@](C)(CO)CCC[C@]3(C)[C@@H]2CC1` the entry was “inactive”; with `C[C@@H]1CN([C@H](C)CO)C(=O)Cc2cc(NC(=O)Cn3cnnn3)ccc2O[C@@H]1CN(C)S(=O)(=O)c1ccccc1`, “inactive”.
`C=c1ccc(S(=O)(=O)NC[C@@H](C)O)cc1=C1NN=C2c3ccccc3C(C)=NN21`: the growth inhibition call was “inactive”.
With `NCCOB(c1ccccc1)c1ccccc1` the entry was “inactive”; with `O=C(NCCN1CCOCC1)[C@@]1(Cc2ccccc2)N=C(c2ccc(OCCCO)cc2)O[C@H]1c1ccccc1`, “inactive”.
With `COc1cc(C)c(C=CC=CC=CC=CC(=O)O)c(C)c1C` the entry was “inactive”.
Turning to `O=C(C[C@H]1CC[C@H]2[C@@H](COC[C@H](O)CN2C(=O)Nc2ccc(Cl)cc2)O1)NC1Cc2ccccc2C1`, the growth inhibition call was “active”.
With `O=C(C[C@H]1CC[C@H]2[C@@H](COC[C@H](O)CN2S(=O)(=O)c2ccccc2)O1)N1CCOCC1` the entry was “inactive”; with `O=C(O)P(=O)(O)O`, “active”; with `COc1ccc2c3c([nH]c2c1)[C@@H](CO)N(Cc1ccc(cc1)Cl)C[C@]13CCN(CCc2ccccc2)CC1`, “active”.
Take `Cc1cc(C(C)(C)CC(C)(C)C)ccc1OCCOCC[N+](C)(C)Cc1ccccc1.[Cl-]`: the growth inhibition call was “active”.
With `CS(=O)(=O)N1CCC2(CC1)OCCO2` the entry was “inactive”; with `C[C@@H]1CN([C@H](C)CO)C(=O)c2cc(NC(=O)CCC(F)(F)F)ccc2O[C@@H](C)CCCCO[C@@H]1CN(C)Cc1ccccc1`, “inactive”; with `COc1ccc(Cc2cnc(N)nc2N)cc1OC`, “active”.
With `C[C@@H]1CN([C@@H](C)CO)C(=O)Cc2cc(NC(=O)Cc3cn(C)c4ccccc34)ccc2O[C@H]1CN(C)Cc1ccc(Oc2ccccc2)cc1` the entry was “inactive”; with `CN(C)CCCNC(=O)C[C@H]1CC[C@H]2[C@@H](COC[C@@H](O)CN2S(=O)(=O)c2ccc(F)cc2)O1`, “inactive”; with `C[C@@H]1CN([C@@H](C)CO)C(=O)c2cccc(NS(=O)(=O)c3ccc(F)cc3)c2O[C@@H]1CN(C)S(C)(=O)=O`, “inactive”.
Regarding `CC[C@H]1OC(=O)[C@H](C)[C@@H](O[C@H]2C[C@@](C)(OC)[C@@H](O)[C@H](C)O2)[C@H](C)[C@@H](O[C@@H]2O[C@H](C)C[C@H](N(C)C)[C@H]2O)[C@](C)(O)C[C@@H](C)C(=O)[C@H](C)[C@@H](O)[C@]1(C)O`, the growth inhibition call was “active”.
Regarding `O=C(C[C@H]1CC[C@@H]2[C@H](COC[C@@H](O)CN2Cc2cc(F)ccc2F)O1)N[C@@H]1CCN(Cc2ccccc2)C1`, the growth inhibition call was “inactive”.
With `CC(=O)N(C)C[C@H]1Oc2ncc(C#C[C@H](C)O)cc2C(=O)N([C@H](C)CO)C[C@H]1C` the entry was “inactive”; with `C[C@@H]1CCCCO[C@H](CN(C)S(=O)(=O)c2ccc(Cl)cc2)[C@@H](C)CN([C@H](C)CO)C(=O)c2cc(NS(=O)(=O)c3ccc(F)cc3)ccc2O1`, “inactive”.
